PubChem BioAssay (NCI)
This is part of a sample that, as a whole, favours compounds with a hit. Of some 83,000 tested, about 20% had one in any assay.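 The test compound was applied at a single concentration to cells in 96-well plates for 48 hours, and percent growth was recorded.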 A number with no mark means an inactive call. The source made the active and inactive calls. Rule for the calls: active = growth percent below 10; inactive = the rest.

System: MDA-MB-468 breast
Assay: NCI-60 one-dose screen, 48 h (100 = growth as untreated, 0 = no growth, -100 = all killed)
Details: 10 µM unless noted

SMILES	growth
Cc1nc2ccc(Nc3nc(Cl)nc(N4CCOCC4)n3)cc2n1Cc1ccccc1	62.2%
CSc1nnc(-c2cc3c([nH]c4ccccc43)c(-c3cccc(O)c3)n2)n1-c1ccc(C)cc1	20.4%
COc1cc2c(cc1-c1c(C)noc1C)ncc1nc(C3CCOCC3)n([C@H](C)COC(F)F)c12	40%
CCCCCCCCNc1cc2c3c(c1)CCCN3CCC2	-23% (active)
CCN1C(=O)N[C@H]2[C@@H]3NC(=O)c4ccc(Cl)n4[C@@H]3C[C@]21O	-6.44% (active)
COc1cc2c(=O)n(CCN)c3c4cc5c(cc4ccc3c2cc1OC)OCO5	-31.7% (active)
Cc1nc(C)c(-c2nn3c(-c4cccc(F)c4)nnc3s2)s1	89.5%
C#Cc1cccc(Nc2ncnc3ccc(NC(=O)c4ccccc4)cc23)c1	-28.5% (active)
O=C(CCl)Nc1ccccc1SCc1cc(Cl)cc2c1OCOC2	51.6%
Cc1ccccc1N1CCN(C2=C(Cl)C(=O)c3ncccc3C2=O)CC1	-68.8% (active)
CNCCNc1nc2ccccc2c2c(=O)c3cc(F)ccc3oc12	59.1%
N/C(=N\N=C\c1cc2ccccc2s1)N/N=C/c1cc2ccccc2s1	122%
O=[N+]([O-])c1ccc(-c2nnc(SCc3ccc(O)c4ncccc34)n2-c2ccccc2)cc1	19.9%
CCC(CC)NCC(C)(C)O	104%
O=C1/C(=C/c2ccc(Cl)c(Cl)c2)CN(C(=O)C(Cl)Cl)C/C1=C\c1ccc(Cl)c(Cl)c1	-52.5% (active)
